Experiment [1] in a line: antimalarial activity against Dd2 strain (AID 2302;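 active = growth inhibition above 50% at the single 2 µM test dose, taken to imply half-maximal potency below 2 µM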;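 also: 0% = DMSO untreated growth and 100% = chloroquine plus artemisinin killed control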). The settings on record: P. falciparum Dd2 in RBCs, LDH growth readout, 72 h; at 2 µM; stronger effect = higher value.
Experiment [2] in a line: human hepatoma cell viability loss – ATP luminescence, cytotoxicity control for P. falciparum antimalarial project, primary screen (AID 2303;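 active = inhibition above 50%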;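 also: 0% = DMSO wells and 100% = digitonin-killed cells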). The settings on record: HepG2 viability, 24-48 h, at 10 µM, stronger effect = higher value.
The target of experiment [3] is L-lactate dehydrogenase (Plasmodium falciparum (isolate CDC / Honduras)) (UniProt Q27743). As to the kind of experiment: PfLDH activity inhibition – cell lysate, 3D7 strain, counter-screen for P. falciparum growth inhibition project (AID 2304).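 Also: 0% = vehicle and 100% = reference inhibitor.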 The settings on record: P. falciparum 3D7 crude extract, LDH APAD/NBT absorbance; at 2 µM; stronger effect = higher value. A general note: The purpose of a counterscreen is to sort out artefacts and off-target activity.

The nature of experiment [4]: inhibition of 3D7 malaria parasite growth – strain 3D7 (AID 2306).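 Also: 0% = DMSO wells and 100% = chloroquine plus artemisinin control wells.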 The settings on record: P. falciparum 3D7 erythrocytic growth, LDH absorbance, 72 h; at 2 µM; stronger effect = higher value.
Experiment [5] concerns the target Calcium-dependent protein kinase 1 (Plasmodium falciparum (isolate 3D7)) (UniProt P62344). Briefly: PfCDPK1 kinase inhibitors, biochemical, TCAMS library (AID 1159585; cut-off not given, nearly all actives have IC50 up to about 0.98 µM;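 also: inhibitors leave more ATP so luminescence rises with inhibition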). The settings on record: recombinant PfCDPK1, Kinase-Glo ATP depletion luminescence. (Kinase-Glo measures the ATP left after a reaction by luminescence.)
For experiment [6], the target named is Plasmodium falciparum protein kinase 6 (PK6, PF3D7_1337100) (UniProt Q8IDW1). As to the kind of experiment: PfPK6 kinase inhibitors, biochemical, TCAMS library (AID 1159586). The settings on record: recombinant PfPK6, Kinase-Glo ATP depletion luminescence.
For experiment [7], the target named is Protein kinase 7 (PK7), Plasmodium falciparum 3D7 (PF3D7_0213400) (UniProt Q7YTF7). As to the kind of experiment: inhibition of Plasmodium PK7 catalytic activity – biochemical, TCAMS antimalarial set, Kinase-Glo luminescence (AID 1159587). The settings on record: recombinant PfPK7, Kinase-Glo ATP depletion luminescence.
Experiment [8] addresses Calcium-dependent protein kinase 4 (Plasmodium falciparum (isolate 3D7)) (UniProt Q8IBS5). Briefly: PfCDPK4 kinase inhibitors, biochemical, TCAMS library (AID 1159588; cut-off not given, nearly all actives have IC50 up to about 0.91 µM). The settings on record: recombinant PfCDPK4, Kinase-Glo ATP depletion luminescence.

Values without a mark were called inactive. For some of these results: Results with a measured potency or affinity are listed apart. Calls of active or inactive are those of the source. Unless noted, no rule for the calls is given here.

Calcium-dependent protein kinase 4 (Plasmodium falciparum (isolate 3D7)), sequence (Q8IBS5 whole entry, looked up): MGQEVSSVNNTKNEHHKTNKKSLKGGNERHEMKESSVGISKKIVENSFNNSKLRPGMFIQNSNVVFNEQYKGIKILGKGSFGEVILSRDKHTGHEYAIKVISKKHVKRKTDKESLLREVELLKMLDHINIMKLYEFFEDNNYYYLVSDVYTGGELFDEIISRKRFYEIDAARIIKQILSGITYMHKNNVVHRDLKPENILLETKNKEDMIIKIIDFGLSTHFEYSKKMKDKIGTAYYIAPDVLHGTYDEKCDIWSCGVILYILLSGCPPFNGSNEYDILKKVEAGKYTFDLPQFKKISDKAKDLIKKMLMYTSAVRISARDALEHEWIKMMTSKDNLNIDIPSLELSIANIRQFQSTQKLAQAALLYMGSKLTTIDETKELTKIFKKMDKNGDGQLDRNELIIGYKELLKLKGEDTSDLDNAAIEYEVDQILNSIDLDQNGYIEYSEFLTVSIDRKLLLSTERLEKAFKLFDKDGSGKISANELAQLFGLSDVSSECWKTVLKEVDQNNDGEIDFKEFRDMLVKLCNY
L-lactate dehydrogenase (Plasmodium falciparum (isolate CDC / Honduras)), sequence (Q27743 whole entry, looked up): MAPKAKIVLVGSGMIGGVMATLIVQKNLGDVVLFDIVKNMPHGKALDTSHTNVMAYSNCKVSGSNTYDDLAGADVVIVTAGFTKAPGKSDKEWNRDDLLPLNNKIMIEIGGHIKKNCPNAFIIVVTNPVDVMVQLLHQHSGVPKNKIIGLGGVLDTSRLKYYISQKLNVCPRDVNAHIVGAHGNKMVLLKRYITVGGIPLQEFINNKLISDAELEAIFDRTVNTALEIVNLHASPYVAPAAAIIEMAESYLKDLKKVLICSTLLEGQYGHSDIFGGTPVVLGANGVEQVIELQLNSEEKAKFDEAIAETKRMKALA
Protein kinase 7 (PK7), Plasmodium falciparum 3D7 (PF3D7_0213400), sequence (Q7YTF7 1-343): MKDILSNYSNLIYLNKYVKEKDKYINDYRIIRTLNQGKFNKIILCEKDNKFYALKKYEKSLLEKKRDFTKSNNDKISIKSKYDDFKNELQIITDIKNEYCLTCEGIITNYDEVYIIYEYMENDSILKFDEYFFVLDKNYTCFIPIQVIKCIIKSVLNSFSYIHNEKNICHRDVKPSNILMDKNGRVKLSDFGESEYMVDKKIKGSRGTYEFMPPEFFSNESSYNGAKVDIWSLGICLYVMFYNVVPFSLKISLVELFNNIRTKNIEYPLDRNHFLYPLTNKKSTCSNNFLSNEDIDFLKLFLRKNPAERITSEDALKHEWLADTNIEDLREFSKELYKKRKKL
Calcium-dependent protein kinase 1 (Plasmodium falciparum (isolate 3D7)), sequence (P62344 whole entry, looked up): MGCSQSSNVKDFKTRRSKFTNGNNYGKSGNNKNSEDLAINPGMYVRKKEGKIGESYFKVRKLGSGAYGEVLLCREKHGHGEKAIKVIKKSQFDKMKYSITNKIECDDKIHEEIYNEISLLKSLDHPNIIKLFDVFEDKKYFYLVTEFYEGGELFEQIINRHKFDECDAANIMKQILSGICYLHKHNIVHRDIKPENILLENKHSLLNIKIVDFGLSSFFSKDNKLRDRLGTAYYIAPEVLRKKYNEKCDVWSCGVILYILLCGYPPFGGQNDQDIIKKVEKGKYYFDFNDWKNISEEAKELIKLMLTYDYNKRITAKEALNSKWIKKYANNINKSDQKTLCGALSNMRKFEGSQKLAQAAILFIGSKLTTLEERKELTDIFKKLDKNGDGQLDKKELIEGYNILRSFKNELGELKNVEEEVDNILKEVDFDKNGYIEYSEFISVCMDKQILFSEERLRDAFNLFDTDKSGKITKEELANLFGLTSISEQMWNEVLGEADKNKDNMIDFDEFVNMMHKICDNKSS
Plasmodium falciparum protein kinase 6 (PK6, PF3D7_1337100), sequence (Q8IDW1 1-305): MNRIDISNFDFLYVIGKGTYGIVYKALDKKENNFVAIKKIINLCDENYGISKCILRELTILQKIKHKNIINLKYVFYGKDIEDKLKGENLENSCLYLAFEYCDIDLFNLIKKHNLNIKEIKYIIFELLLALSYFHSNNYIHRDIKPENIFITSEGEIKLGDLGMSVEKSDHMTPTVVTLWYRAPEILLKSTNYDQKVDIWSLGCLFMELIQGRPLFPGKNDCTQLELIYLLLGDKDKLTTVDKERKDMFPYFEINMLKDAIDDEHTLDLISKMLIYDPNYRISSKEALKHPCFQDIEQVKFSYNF

Regarding `CC(=O)Nc1ccc(C(=O)Nc2ccc(-c3cccc(-c4nc5c(C)cccc5[nH]4)c3)cc2)cn1`, the growth inhibition is 74% (active) in experiment [1] and 99% (active) in experiment [4]. Further, the figures for the inhibition in experiment [2] and in experiment [3] were 36% and -7%, respectively. Also, the result in experiment [5], in experiment [6], in experiment [7] and in experiment [8] was inactive.

For the molecule `O=C(NC1CCCCC1)N(Cc1ccc(-c2ccc(CNCc3ccc4c(c3)OCO4)cc2)cc1)C1CCN(Cc2ccccc2)CC1`, the values for the growth inhibition in experiment [1] and in experiment [4] were 72% (active) and 102% (active), respectively. The results for the inhibition in experiment [2] and in experiment [3] were 28% and -2%, respectively. For the same molecule, the result in experiment [5], in experiment [6], in experiment [7] and in experiment [8] was inactive.

Consider `COc1cc(CNCCCCCCNCc2cc(OC)c(OC)c3ccccc23)c2ccccc2c1OC`, for which the growth inhibition in experiment [1] and in experiment [4] was 100% (active) throughout. The inhibition in experiment [2] was 100% (active); in experiment [3] it was -1%. Further, the outcome in experiment [5], in experiment [6], in experiment [7] and in experiment [8] was inactive.

In the case of `c1ccc(CNc2nc(NCCc3cnc[nH]3)nc(NCc3cccc4ccccc34)n2)cc1`, the growth inhibition in experiment [1] is 1%; in experiment [4] it was 91% (active). Besides, the inhibition in experiment [2] was 9%; in experiment [3], -4%. Besides, the result in experiment [5], in experiment [6], in experiment [7] and in experiment [8] was inactive.

As to `COc1cccc(CNC(=O)NC2CCN(c3ccnc(Nc4cc(OC)c(OC)c(OC)c4)n3)C2)c1` (stereo not given), the growth inhibition in experiment [1] was 84% (active); in experiment [4], 93% (active). The values for the inhibition in experiment [2] and in experiment [3] were 15% and -6%, respectively. For the same molecule, the outcome in experiment [5], in experiment [6], in experiment [7] and in experiment [8] was inactive.

For `CC(C)(C)c1ccc(CN2CCCCC(NC(=O)c3cc(-c4cccc(Cl)c4)cs3)C2)cc1` (stereo not given), the growth inhibition in experiment [1] is 60% (active); in experiment [4] it was 96% (active). For the same molecule, the inhibition was 11% in experiment [2] and 1% in experiment [3]. In addition, the result in experiment [5], in experiment [6], in experiment [7] and in experiment [8] was inactive.

`Cc1ccc(Sc2ccc(NC(=O)CN3CCN(C(=O)c4ccco4)CC3)cc2)cc1C`: the values for the growth inhibition in experiment [1] and in experiment [4] were 84% (active) and 92% (active), respectively. The inhibition in experiment [2] was 14%; in experiment [3], 1%. Further, the outcome in experiment [5], in experiment [6], in experiment [7] and in experiment [8] was inactive.

For the molecule `CCOc1ccccc1C(=O)N1CCc2cc3nccc(N4CCN5CCC[C@H]5C4)c3cc21`, the figures for the growth inhibition in experiment [1] and in experiment [4] were 58% (active) and 100% (active), respectively. The inhibition in experiment [2] was 4%; in experiment [3] it was -8%. Further, the result in experiment [5], in experiment [6], in experiment [7] and in experiment [8] was inactive.

Consider `O=C(NC1CCN(Cc2ccc3c(c2)OCCO3)CC1)c1ccc(-c2cccc(C(F)(F)F)c2)s1`, for which the growth inhibition in experiment [1] was 35%; in experiment [4], 100% (active). Besides, the results for the inhibition in experiment [2] and in experiment [3] were 99% (active) and 5%, respectively. Besides, the result in experiment [5], in experiment [6], in experiment [7] and in experiment [8] was inactive.

Regarding `COc1ccc2ncc(F)c(CCN3C[C@H](CNCc4ccc5oc(=O)ccc5c4)[C@H](O)C3)c2n1`, the growth inhibition in experiment [1] was 6%; in experiment [4], 89% (active). The inhibition in experiment [2] was 18%; in experiment [3] it was 3%. The outcome in experiment [5], in experiment [6], in experiment [7] and in experiment [8] was inactive.

`N#Cc1ccc(-c2ccc(C(=O)NCCCCN3CCC(n4cnc5ccccc54)CC3)cc2)cc1`: the growth inhibition is 2% in experiment [1] and 94% (active) in experiment [4]. The inhibition in experiment [2] is 15%; in experiment [3], -3%. Besides, the outcome in experiment [5], in experiment [6], in experiment [7] and in experiment [8] was inactive.

On to `Cc1cc(NN=Cc2ccccc2Cl)c2cc(F)ccc2n1`, for which the growth inhibition was 4% in experiment [1] and 101% (active) in experiment [4]. The inhibition in experiment [2] is 5%; in experiment [3], -2%. In addition, the result in experiment [5], in experiment [6], in experiment [7] and in experiment [8] was inactive.

Take `O=C(Nc1cccc(-c2ccc(CN3CCC(O)CC3)cc2)c1)c1ccc(Cl)cc1`: the growth inhibition in experiment [1] was 8%; in experiment [4], 95% (active). The inhibition in experiment [2] is 46%; in experiment [3] it was 4%. Besides, the result in experiment [5], in experiment [6], in experiment [7] and in experiment [8] was inactive.

On to `O=C(NCCCCN1CC=C(c2ccc3c(c2OCC2CC2)CCCC3)CC1)c1ccc(-c2ccc(C(F)(F)F)cc2)cc1`, for which the growth inhibition in experiment [1] is 60% (active); in experiment [4], 93% (active). Also, the inhibition in experiment [2] was 25%; in experiment [3], -10%. For the same molecule, the outcome in experiment [5], in experiment [6], in experiment [7] and in experiment [8] was inactive.

On to `Cc1cc(C(=O)CSc2nc3ccccc3n2-c2ccccc2)c(C)n1C1CCS(=O)(=O)C1` (stereo not given), for which the growth inhibition in experiment [1] is -3%; in experiment [4], 92% (active). Further, the inhibition in experiment [2] is -18%; in experiment [3] it was 0%. Moreover, the result in experiment [5], in experiment [6], in experiment [7] and in experiment [8] was inactive.

For `CNS(=O)(=O)c1ccc(NC(=O)c2cc(-c3cccnc3)nc3ccc(Br)cc23)cc1`, the results for the growth inhibition in experiment [1] and in experiment [4] were 55% (active) and 101% (active), respectively. The inhibition was 9% in experiment [2] and 5% in experiment [3]. Moreover, the result in experiment [5], in experiment [6], in experiment [7] and in experiment [8] was inactive.

`COc1ccc(NC(=O)Nc2cc(C)nc3cccnc23)cc1Cn1ccnc1`: the growth inhibition in experiment [1] was 41%; in experiment [4] it was 100% (active). Also, the inhibition in experiment [2] is 12%; in experiment [3], -3%. Further, the result in experiment [5], in experiment [6], in experiment [7] and in experiment [8] was inactive.

Consider `CC(C)(C)c1ccc(NC(=O)c2cccc(CN3CCN(Cc4cccc(O)c4)CC3)c2)cc1`, for which the growth inhibition in experiment [1] was 3%; in experiment [4] it was 92% (active). Also, the inhibition was 28% in experiment [2] and -2% in experiment [3]. Further, the result in experiment [5], in experiment [6], in experiment [7] and in experiment [8] was inactive.

For `O=C(/C=C/c1cccc(Cl)c1)N1CCC(C(O)CN2CCC3(CC2)CN(C(=O)/C=C/c2cccc(Cl)c2)c2ccccc23)CC1` (stereo not given), the growth inhibition is 38% in experiment [1] and 91% (active) in experiment [4]. The results for the inhibition in experiment [2] and in experiment [3] were 34% and 0%, respectively. For the same molecule, the outcome in experiment [5], in experiment [6], in experiment [7] and in experiment [8] was inactive.

Consider `Cc1[nH]c(C)c(-c2ccc(OCc3ccc(F)cc3)cc2)c(=O)c1Cl`, for which the growth inhibition in experiment [1] is 96% (active); in experiment [4] it was 95% (active). Moreover, the inhibition in experiment [2] was -10%; in experiment [3], -1%. Also, the result in experiment [5], in experiment [6], in experiment [7] and in experiment [8] was inactive.

As a reminder, the inhibition is the change of the read-out against control, counted positive when it falls.

(Values after PubChem BioAssay.)
